Test results: the supplement of paper PMC10849652
Of roughly 8,800 targets only a part is listed; those with a hit were picked by preference. About 0.5% of all pairs of compound and target were hits.

Assays:
Assay in all cases: log2 fold change, soluble protein after heating vs DMSO (PISA); higher = thermal stabilisation; K562 lysate, 10 uM; active = over 0.2 and 3.5 SD of the protein, either way, in both replicates (recomputed)
[1] = compound: C1=CC=C(C=C1)[C@H](COC2=CC3=C(C=C2)NC(=O)N3)NC(=O)C4=CC=CN(C4=O)CC5=CC(=C(C=C5)F)F
Method in brief: (§1)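 Following dounce homogenisation of K562 pellets in PBS pH 7.4 with 1 mM MgCl2, crude extract at 1 mg/mL protein was incubated for 30 min with 10 μM compound. Aliquots were then heated for 3 min over 48°C-58°C and pooled, NP-40 was added to 0.5% at 4°C, and soluble protein was recovered as the supernatant at 21,000xg for 90 min. Channel-sum-equalised TMTpro 16plex LC-MS/MS quantified this protein. Each value, from duplicates, is a log-two fold change in thermal stability relative to solvent controls.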

[2] = compound: CC1=C(SC2=C1C(=N[C@H](C3=NN=C(N32)C)CC(=O)N)C4=CC=C(C=C4)Cl)C
Method in brief: as §1

[3] = compound: CC1=C2C(=CC=C1)N=C(N(C2=O)C3=CC=CC=C3C)CN4C=NC5=C(N=CN=C54)N
Method in brief: as §1

[4] = compound: Cc1sc2c(c1C)C(c1ccc(Cl)cc1)=N[C@@H](CC(=O)OC(C)(C)C)c1nnc(C)n1-2
Method in brief: as §1

[5] = compound: c1ccc([C@@H]2C[C@H]2NC2CCNCC2)cc1
Method in brief: as §1

Measured: log2 fold change

LZTR1 (UniProt Q8N653)
inactive: [1] -0.237 | [2] 0.004 | [3] 0.005 | [4] -0.004 | [5] 0.036

LUZP1 (UniProt Q86V48)
inactive: [1] 0.039 | [2] -0.113 | [3] 0.032 | [4] 0.007 | [5] -0.056

LYAR (UniProt Q9NX58)
inactive: [1] 0.051 | [2] 0.015 | [3] -0.006 | [4] 0.031 | [5] 0.11

L3HYPDH (UniProt Q96EM0)
inactive: [1] -0.022 | [2] 0.042 | [3] 0.003 | [4] -0.014 | [5] 0.01

LYSMD3 (UniProt Q7Z3D4)
inactive: [1] 0.031 | [2] 0.063 | [3] 0.062 | [4] -0.096 | [5] -0.084

MAPK6 (UniProt Q16659)
inactive: [1] 0.062 | [2] -0.015 | [3] -0.016 | [4] -0.001 | [5] -0.037

MARK2 (UniProt E9PC69)
inactive: [1] 0.003 | [2] -0.004 | [3] 0.071 | [4] -0.043 | [5] 0.035

MLH1 (UniProt P40692)
UniProt P40692, sequence (P40692 whole entry, looked up): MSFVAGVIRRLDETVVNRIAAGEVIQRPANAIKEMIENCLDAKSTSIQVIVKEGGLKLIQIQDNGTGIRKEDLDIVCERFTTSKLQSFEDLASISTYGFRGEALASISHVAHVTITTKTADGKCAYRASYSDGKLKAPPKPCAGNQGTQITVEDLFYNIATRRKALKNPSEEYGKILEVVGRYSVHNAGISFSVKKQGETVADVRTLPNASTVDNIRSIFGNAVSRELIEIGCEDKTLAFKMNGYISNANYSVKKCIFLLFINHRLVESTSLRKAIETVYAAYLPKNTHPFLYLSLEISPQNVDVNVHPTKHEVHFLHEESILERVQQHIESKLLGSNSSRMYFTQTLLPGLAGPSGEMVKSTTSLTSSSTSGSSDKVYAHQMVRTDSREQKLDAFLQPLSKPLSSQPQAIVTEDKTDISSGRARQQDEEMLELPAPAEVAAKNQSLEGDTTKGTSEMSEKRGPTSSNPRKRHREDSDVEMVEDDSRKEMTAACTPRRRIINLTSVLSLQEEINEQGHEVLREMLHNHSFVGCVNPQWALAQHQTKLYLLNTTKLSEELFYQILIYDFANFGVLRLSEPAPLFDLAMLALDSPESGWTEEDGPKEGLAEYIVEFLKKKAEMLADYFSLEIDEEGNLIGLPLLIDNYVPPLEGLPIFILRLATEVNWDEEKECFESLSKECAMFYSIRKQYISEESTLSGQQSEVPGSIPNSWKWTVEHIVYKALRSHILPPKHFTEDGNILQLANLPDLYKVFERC
inactive: [1] -0.038 | [2] -0.006 | [3] 0.006 | [4] -0.012 | [5] 0.019

MPI (UniProt P34949)
inactive: [1] 0.023 | [2] -0.014 | [3] 0.033 | [4] -0.023 | [5] 0.083

MMS19 isoform 8 (UniProt Q96T76)
inactive: [1] -0.024 | [2] 0.001 | [3] 0.032 | [4] -0.005 | [5] 0.018

MAP2K4 isoform 2 (UniProt P45985)
UniProt P45985, sequence (P45985 whole entry, looked up): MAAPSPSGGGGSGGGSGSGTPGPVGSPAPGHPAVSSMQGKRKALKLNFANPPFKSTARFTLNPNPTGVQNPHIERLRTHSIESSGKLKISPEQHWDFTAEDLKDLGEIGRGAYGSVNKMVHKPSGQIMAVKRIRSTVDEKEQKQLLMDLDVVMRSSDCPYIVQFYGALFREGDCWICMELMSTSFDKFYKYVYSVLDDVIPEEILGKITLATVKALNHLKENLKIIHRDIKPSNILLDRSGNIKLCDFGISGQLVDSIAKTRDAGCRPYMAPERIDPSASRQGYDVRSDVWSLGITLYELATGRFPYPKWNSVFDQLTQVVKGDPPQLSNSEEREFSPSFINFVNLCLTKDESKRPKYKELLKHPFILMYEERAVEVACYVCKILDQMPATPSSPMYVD
inactive: [1] -0.018 | [2] 0.005 | [3] -0.065 | [4] -0.013 | [5] 0.188

LARS (UniProt Q9P2J5)
inactive: [1] -0.02 | [2] -0.007 | [3] 0.015 | [4] 0.04 | [5] 0.077

MGST3 (UniProt O14880)
UniProt O14880, sequence (O14880 whole entry, looked up): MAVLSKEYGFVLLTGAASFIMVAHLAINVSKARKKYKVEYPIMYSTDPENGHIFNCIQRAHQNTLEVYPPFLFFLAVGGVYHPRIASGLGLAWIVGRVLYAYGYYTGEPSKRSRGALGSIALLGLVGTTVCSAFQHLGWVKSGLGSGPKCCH
inactive: [1] 0.003 | [2] -0.033 | [3] -0.008 | [4] -0.072 | [5] 0.056

MBLAC2 (UniProt Q68D91)
inactive: [1] -0.011 | [2] -0.005 | [3] 0.001 | [4] 0.013 | [5] -0.033

KIF21A isoform 5 (UniProt Q7Z4S6)
inactive: [1] -0.023 | [2] 0.024 | [3] -0.003 | [4] 0.009 | [5] 0.118

MOCS1 isoform 8 (UniProt Q9NZB8)
inactive: [1] -0.061 | [2] -0.044 | [3] 0.058 | [4] -0.017 | [5] 0.067

KIF26A (UniProt Q9ULI4)
UniProt Q9ULI4, sequence (Q9ULI4 whole entry, looked up): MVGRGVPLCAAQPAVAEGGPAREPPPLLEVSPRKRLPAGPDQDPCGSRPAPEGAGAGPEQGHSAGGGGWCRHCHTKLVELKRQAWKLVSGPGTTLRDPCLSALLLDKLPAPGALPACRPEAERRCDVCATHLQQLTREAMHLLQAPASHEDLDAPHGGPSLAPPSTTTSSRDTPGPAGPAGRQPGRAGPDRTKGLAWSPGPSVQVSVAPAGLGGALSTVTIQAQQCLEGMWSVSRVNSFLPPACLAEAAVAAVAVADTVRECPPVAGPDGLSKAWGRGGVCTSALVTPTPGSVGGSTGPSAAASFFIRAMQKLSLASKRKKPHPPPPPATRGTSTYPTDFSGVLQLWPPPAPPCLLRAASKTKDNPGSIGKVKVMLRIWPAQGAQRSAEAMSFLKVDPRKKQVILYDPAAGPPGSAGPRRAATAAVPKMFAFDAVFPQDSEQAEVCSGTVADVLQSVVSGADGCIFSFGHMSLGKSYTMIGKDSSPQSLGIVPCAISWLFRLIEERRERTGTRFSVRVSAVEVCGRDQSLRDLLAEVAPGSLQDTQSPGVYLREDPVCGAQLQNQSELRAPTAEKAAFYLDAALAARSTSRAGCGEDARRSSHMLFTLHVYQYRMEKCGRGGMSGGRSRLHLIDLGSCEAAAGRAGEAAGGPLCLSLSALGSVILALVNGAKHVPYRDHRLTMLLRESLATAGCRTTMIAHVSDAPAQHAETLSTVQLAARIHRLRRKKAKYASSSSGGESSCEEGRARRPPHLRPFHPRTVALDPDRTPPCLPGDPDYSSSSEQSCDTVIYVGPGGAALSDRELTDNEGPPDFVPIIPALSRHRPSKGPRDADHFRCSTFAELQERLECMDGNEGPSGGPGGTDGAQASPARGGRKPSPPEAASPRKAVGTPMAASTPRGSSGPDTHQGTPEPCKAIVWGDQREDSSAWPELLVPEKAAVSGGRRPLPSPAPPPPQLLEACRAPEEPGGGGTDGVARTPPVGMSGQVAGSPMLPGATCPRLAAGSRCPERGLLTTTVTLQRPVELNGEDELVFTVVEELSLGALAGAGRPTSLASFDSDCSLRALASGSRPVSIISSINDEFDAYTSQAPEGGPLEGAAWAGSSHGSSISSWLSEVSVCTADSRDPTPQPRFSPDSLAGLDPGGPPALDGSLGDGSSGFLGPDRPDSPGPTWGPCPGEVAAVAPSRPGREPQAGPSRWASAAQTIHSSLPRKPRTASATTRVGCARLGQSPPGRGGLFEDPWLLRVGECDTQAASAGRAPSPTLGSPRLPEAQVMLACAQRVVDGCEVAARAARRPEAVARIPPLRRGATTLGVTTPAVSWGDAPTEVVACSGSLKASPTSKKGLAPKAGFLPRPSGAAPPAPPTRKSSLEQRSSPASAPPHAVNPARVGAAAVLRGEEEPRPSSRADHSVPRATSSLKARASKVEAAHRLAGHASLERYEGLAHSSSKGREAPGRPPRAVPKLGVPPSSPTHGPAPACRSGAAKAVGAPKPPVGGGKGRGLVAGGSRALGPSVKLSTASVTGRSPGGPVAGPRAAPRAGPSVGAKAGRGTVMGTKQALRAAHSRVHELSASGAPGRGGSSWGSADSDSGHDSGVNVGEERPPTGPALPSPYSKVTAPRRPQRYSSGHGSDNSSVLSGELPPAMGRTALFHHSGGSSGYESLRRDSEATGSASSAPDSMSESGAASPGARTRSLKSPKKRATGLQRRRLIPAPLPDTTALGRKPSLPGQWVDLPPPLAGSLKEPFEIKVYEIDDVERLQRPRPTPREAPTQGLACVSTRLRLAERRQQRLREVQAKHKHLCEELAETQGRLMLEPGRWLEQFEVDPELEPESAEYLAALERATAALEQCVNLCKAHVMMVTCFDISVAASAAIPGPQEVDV
inactive: [1] 0.044 | [2] -0.011 | [3] 0.053 | [4] 0.09 | [5] -0.018

LAGE3 (UniProt Q14657)
UniProt Q14657, sequence (Q14657 whole entry, looked up): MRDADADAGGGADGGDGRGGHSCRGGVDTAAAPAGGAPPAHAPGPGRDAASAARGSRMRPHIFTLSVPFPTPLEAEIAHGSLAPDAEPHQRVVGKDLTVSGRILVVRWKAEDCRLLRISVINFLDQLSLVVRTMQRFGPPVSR
inactive: [1] 0.067 | [2] -0.058 | [3] -0.087 | [4] -0.044 | [5] 0.018

MED8 isoform 2 (UniProt Q96G25)
inactive: [1] -0.047 | [2] -0.033 | [3] -0.048 | [4] -0.039 | [5] 0.063

MCU (UniProt Q8NE86)
inactive: [1] 0.021 | [2] 0.028 | [3] -0.031 | [4] -0.023 | [5] 0.015

LRCH3 (UniProt Q96II8)
inactive: [1] -0.038 | [2] -0.044 | [3] 0.025 | [4] -0.014 | [5] -0.028

MMS22L (UniProt Q6ZRQ5)
inactive: [1] -0.062 | [2] -0.027 | [3] -0.038 | [4] 0.07 | [5] 0.11

KIF14 (UniProt Q15058)
UniProt Q15058, sequence (Q15058 whole entry, looked up): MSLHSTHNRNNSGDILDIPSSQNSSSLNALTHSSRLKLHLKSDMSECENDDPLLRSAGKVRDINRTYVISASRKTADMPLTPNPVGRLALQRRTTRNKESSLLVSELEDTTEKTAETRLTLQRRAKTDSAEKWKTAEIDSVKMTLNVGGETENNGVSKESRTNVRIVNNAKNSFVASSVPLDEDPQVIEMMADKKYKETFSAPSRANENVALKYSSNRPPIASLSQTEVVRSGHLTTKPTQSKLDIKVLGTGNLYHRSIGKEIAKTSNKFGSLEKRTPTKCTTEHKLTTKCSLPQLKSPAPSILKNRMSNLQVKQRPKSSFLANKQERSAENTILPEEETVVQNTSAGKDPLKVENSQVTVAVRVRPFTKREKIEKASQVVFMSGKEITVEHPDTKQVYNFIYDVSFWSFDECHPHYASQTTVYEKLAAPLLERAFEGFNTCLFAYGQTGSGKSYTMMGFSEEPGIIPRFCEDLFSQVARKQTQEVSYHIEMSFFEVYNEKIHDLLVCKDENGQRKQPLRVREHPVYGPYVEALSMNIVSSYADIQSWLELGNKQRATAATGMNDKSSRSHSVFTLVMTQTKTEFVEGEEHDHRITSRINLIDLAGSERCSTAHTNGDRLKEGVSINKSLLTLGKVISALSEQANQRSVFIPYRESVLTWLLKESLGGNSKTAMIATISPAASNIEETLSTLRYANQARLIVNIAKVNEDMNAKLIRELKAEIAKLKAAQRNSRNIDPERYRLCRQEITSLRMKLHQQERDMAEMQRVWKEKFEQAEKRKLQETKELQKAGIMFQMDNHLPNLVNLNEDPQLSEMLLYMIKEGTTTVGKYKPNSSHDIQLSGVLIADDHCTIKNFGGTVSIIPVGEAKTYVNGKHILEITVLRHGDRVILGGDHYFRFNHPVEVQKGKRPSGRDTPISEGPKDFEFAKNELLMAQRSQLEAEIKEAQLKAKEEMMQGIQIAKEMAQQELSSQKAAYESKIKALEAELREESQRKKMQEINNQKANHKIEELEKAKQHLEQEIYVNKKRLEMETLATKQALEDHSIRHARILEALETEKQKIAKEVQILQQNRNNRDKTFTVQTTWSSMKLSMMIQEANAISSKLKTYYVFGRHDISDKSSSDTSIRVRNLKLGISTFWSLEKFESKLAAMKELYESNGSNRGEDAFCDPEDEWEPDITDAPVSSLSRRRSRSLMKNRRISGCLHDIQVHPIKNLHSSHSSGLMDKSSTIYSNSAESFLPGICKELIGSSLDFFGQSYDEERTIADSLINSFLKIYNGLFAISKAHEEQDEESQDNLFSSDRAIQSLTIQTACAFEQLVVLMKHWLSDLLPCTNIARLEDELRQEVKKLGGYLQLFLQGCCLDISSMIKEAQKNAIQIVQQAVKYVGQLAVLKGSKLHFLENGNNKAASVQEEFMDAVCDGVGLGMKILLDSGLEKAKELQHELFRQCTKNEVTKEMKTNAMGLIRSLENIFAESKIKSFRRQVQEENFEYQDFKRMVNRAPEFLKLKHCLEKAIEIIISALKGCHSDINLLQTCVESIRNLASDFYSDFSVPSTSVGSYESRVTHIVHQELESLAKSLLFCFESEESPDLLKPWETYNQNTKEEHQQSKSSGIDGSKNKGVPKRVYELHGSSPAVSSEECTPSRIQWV
inactive: [1] 0.028 | [2] -0.148 | [3] 0.059 | [4] -0.012 | [5] 0.039

MRPL15 (UniProt Q9P015)
inactive: [1] -0.016 | [2] 0.04 | [3] 0.003 | [4] 0.04 | [5] -0.212
